Test [1] is described as follows: antimalarial activity against Dd2 strain (AID 2302;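 active = growth inhibition above 50% at the single 2 µM test dose, taken to imply half-maximal potency below 2 µM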;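 note: 0% = DMSO untreated growth and 100% = chloroquine plus artemisinin killed control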). Particulars: P. falciparum Dd2 in RBCs, LDH growth readout, 72 h; at 2 µM; active compounds read high.
A short description of test [2]: human hepatoma cell viability loss – ATP luminescence, cytotoxicity control for P. falciparum antimalarial project, primary screen (AID 2303;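 active = inhibition above 50%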;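 note: 0% = DMSO wells and 100% = digitonin-killed cells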). Particulars: HepG2 viability, 24-48 h, at 10 µM, active compounds read high.
Test [3] addresses L-lactate dehydrogenase (Plasmodium falciparum (isolate CDC / Honduras)) (UniProt Q27743). Put plainly: PfLDH activity inhibition – cell lysate, 3D7 strain, counter-screen for P. falciparum growth inhibition project (AID 2304).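 Note: 0% = vehicle and 100% = reference inhibitor.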 Conditions: P. falciparum 3D7 crude extract, LDH APAD/NBT absorbance; at 2 µM; active compounds read high.
Test [4] is described as follows: inhibition of 3D7 malaria parasite growth – strain 3D7 (AID 2306).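 Note: 0% = DMSO wells and 100% = chloroquine plus artemisinin control wells.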 Conditions: P. falciparum 3D7 erythrocytic growth, LDH absorbance, 72 h; at 2 µM; active compounds read high.
Test [5] deals with Calcium-dependent protein kinase 1 (Plasmodium falciparum (isolate 3D7)) (UniProt P62344). The experiment in a line: PfCDPK1 kinase inhibitors, biochemical, TCAMS library (AID 1159585; cut-off not given, nearly all actives have IC50 up to about 0.98 µM;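 note: inhibitors leave more ATP so luminescence rises with inhibition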). Conditions: recombinant PfCDPK1, Kinase-Glo ATP depletion luminescence.
Sequence of Calcium-dependent protein kinase 1 (Plasmodium falciparum (isolate 3D7)) (P62344 whole entry, looked up): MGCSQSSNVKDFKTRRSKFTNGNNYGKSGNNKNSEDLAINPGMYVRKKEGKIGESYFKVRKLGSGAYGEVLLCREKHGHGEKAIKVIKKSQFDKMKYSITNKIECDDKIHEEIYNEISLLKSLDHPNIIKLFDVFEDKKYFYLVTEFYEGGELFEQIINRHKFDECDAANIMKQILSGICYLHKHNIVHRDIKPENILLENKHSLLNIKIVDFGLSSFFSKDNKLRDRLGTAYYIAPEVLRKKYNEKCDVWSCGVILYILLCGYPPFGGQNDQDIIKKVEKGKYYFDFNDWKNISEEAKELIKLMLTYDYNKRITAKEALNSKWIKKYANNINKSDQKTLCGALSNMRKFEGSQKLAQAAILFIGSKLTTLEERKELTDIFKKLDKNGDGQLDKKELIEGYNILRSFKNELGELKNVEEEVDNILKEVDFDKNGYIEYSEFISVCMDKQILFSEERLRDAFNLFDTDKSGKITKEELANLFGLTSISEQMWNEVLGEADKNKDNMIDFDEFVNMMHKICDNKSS
In test [6] the target is Plasmodium falciparum protein kinase 6 (PK6, PF3D7_1337100) (UniProt Q8IDW1). Put plainly: PfPK6 kinase inhibitors, biochemical, TCAMS library (AID 1159586). Conditions: recombinant PfPK6, Kinase-Glo ATP depletion luminescence.
Sequence of Plasmodium falciparum protein kinase 6 (PK6, PF3D7_1337100) (Q8IDW1 1-305): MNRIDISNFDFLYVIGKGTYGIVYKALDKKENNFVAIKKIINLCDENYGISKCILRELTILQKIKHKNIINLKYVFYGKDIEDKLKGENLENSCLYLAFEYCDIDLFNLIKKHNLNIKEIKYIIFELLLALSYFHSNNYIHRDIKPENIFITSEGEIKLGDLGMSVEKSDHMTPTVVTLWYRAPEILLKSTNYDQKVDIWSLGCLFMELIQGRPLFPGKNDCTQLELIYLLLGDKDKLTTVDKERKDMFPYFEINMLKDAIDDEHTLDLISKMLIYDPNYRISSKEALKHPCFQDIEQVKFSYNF
The target in test [7] is Protein kinase 7 (PK7), Plasmodium falciparum 3D7 (PF3D7_0213400) (UniProt Q7YTF7). The experiment in a line: inhibition of Plasmodium PK7 catalytic activity – biochemical, TCAMS antimalarial set, Kinase-Glo luminescence (AID 1159587). Conditions: recombinant PfPK7, Kinase-Glo ATP depletion luminescence.
Sequence of Protein kinase 7 (PK7), Plasmodium falciparum 3D7 (PF3D7_0213400) (Q7YTF7 1-343): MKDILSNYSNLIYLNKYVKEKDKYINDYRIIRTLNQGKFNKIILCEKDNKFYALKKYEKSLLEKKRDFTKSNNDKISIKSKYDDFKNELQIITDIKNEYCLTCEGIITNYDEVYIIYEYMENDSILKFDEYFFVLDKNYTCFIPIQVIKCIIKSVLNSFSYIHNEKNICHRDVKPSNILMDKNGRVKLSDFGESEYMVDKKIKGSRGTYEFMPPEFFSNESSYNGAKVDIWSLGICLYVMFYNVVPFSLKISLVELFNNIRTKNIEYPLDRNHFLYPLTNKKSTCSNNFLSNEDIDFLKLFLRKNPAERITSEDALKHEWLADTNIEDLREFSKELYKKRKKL
The target of test [8] is Calcium-dependent protein kinase 4 (Plasmodium falciparum (isolate 3D7)) (UniProt Q8IBS5). Put plainly: PfCDPK4 kinase inhibitors, biochemical, TCAMS library (AID 1159588; cut-off not given, nearly all actives have IC50 up to about 0.91 µM). Conditions: recombinant PfCDPK4, Kinase-Glo ATP depletion luminescence.
Sequence of Calcium-dependent protein kinase 4 (Plasmodium falciparum (isolate 3D7)) (Q8IBS5 whole entry, looked up): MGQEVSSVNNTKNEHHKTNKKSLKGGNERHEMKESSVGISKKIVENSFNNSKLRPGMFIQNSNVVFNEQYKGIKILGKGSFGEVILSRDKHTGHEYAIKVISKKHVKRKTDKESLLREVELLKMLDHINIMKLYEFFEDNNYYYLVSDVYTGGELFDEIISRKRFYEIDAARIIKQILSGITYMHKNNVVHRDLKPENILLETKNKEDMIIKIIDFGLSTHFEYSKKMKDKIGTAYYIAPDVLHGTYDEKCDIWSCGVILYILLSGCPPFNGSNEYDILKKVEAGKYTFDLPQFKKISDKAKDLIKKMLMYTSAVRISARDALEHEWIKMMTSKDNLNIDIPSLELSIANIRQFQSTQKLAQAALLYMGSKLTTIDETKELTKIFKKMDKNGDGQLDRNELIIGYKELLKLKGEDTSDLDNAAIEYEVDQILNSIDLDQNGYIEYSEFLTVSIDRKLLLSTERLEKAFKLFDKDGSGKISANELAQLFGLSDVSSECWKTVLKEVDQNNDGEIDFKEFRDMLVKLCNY

Unmarked numbers belong to inactive results. For some of these results: Entries with a potency or affinity are not part of this list. The source made the active and inactive calls. Unless noted, the rule behind the calls is not given here.

Sequence of L-lactate dehydrogenase (Plasmodium falciparum (isolate CDC / Honduras)) (Q27743 whole entry, looked up): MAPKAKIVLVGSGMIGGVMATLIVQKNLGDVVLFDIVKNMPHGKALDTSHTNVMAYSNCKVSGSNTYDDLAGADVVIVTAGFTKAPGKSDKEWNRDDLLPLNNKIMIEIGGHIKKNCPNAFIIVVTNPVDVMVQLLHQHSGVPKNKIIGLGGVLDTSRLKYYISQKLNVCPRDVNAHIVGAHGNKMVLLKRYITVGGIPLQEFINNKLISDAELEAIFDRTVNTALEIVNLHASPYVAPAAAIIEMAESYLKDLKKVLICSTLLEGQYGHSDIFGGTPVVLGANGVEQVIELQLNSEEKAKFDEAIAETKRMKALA

On to `CC[C@H]1CN(Cc2cccc(O)c2)CC[C@H]1CCCc1ccnc2ccc(O)cc12`, for which the growth inhibition in test [1] is 98% (active); in test [4], 103% (active). In addition, the inhibition is 14% in test [2] and 4% in test [3]. Moreover, the outcome in test [5], in test [6], in test [7] and in test [8] was inactive.

Consider `COc1cc2cc(C(=O)Nc3ccccc3)c(N)nc2cc1OC`, for which the growth inhibition in test [1] is -2%; in test [4], 90% (active). Also, the results for the inhibition in test [2] and in test [3] were 0% and -1%, respectively. In addition, the result in test [5], in test [6], in test [7] and in test [8] was inactive.

Take `c1ccc(COc2ccc(Nc3ncnc4ccc(-c5ccc(CN6CCSCC6)o5)cc34)cc2)cc1`: the values for the growth inhibition in test [1] and in test [4] were 4% and 94% (active), respectively. The inhibition in test [2] and in test [3] was 4% in each case. Besides, the result in test [5], in test [6], in test [7] and in test [8] was inactive.

For the molecule `Cc1ccc(O)cc1Nc1c(C(N)=O)cnc2ccc(-c3cncs3)cc12`, the growth inhibition was 99% (active) in test [1] and 100% (active) in test [4]. In addition, the inhibition in test [2] was 21%; in test [3] it was 3%. The outcome in test [5], in test [6], in test [7] and in test [8] was inactive.

In the case of `CCCC(C)Nc1nc(C)cc(N[C@@H](CC(C)C)C(=O)NCc2cccc(F)c2)n1` (stereo not given in full), the values for the growth inhibition in test [1] and in test [4] were 63% (active) and 96% (active), respectively. Moreover, the inhibition was 1% in test [2] and 0% in test [3]. Moreover, the outcome in test [5], in test [6], in test [7] and in test [8] was inactive.

On to `CCc1cccc(C)c1-n1nc(-c2cc(C(C)(C)C)oc2C)cc1N`, for which the growth inhibition in test [1] and in test [4] was 95% (active) throughout. Moreover, the inhibition is 4% in test [2] and 5% in test [3]. The result in test [5], in test [6], in test [7] and in test [8] was inactive.

In the case of `CCN(CC)CCCN(C(=O)Nc1c(Cl)cncc1Cl)c1nc(-c2ccc(F)cc2)cs1`, the values for the growth inhibition in test [1] and in test [4] were 93% (active) and 101% (active), respectively. For the same molecule, the inhibition in test [2] was 37%; in test [3], -5%. The result in test [5], in test [6], in test [7] and in test [8] was inactive.

In the case of `COc1cc(C(=O)Nc2nc3ccccc3[nH]2)ccc1OCC(=O)Nc1cccc(C(F)(F)F)c1`, the growth inhibition in test [1] was 33%; in test [4], 100% (active). In addition, the inhibition is 33% in test [2] and -8% in test [3]. For the same molecule, the result in test [5], in test [6], in test [7] and in test [8] was inactive.

For `COc1cc(N(Cc2ccccc2C)S(=O)(=O)Cc2ccccc2[N+](=O)[O-])c(OC)cc1Cl`, the growth inhibition is 44% in test [1] and 94% (active) in test [4]. For the same molecule, the values for the inhibition in test [2] and in test [3] were 16% and -2%, respectively. Further, the outcome in test [5], in test [6], in test [7] and in test [8] was inactive.

Consider `CCOc1cc(C(=O)NC2CC(C)(C)NC(C)(C)C2)ccc1-c1nc2ccc(Cl)cc2[nH]1`, for which the growth inhibition was 64% (active) in test [1] and 100% (active) in test [4]. The results for the inhibition in test [2] and in test [3] were 46% and 4%, respectively. Besides, the result in test [5], in test [6], in test [7] and in test [8] was inactive.

Regarding `C=CCOC(=O)N1CCC(CNCc2cccc(-c3ccc(-c4nc5ccccc5[nH]4)s3)c2)C1` (stereo not given), the growth inhibition in test [1] is 63% (active); in test [4], 99% (active). Besides, the inhibition in test [2] was 9%; in test [3] it was 0%. Also, the result in test [5], in test [6], in test [7] and in test [8] was inactive.

For `Cc1[nH]c(C)c(-c2ccc(-c3ccc(Cl)cc3)nc2)c(=O)c1Cl`, the figures for the growth inhibition in test [1] and in test [4] were 96% (active) and 95% (active), respectively. Moreover, the inhibition was 8% in test [2] and 3% in test [3]. Also, the outcome in test [5], in test [6], in test [7] and in test [8] was inactive.

As to `CCNc1cc(CC)nc(Nc2ccc(C)cc2)n1`, the growth inhibition in test [1] was 24%; in test [4] it was 100% (active). Besides, the inhibition in test [2] was 22%; in test [3], -1%. The result in test [5], in test [6], in test [7] and in test [8] was inactive.

For the molecule `CC(Oc1cccc(Cl)c1)C(=O)N1CCc2ccccc21` (stereo not given), the values for the growth inhibition in test [1] and in test [4] were 77% (active) and 94% (active), respectively. The results for the inhibition in test [2] and in test [3] were 4% and -1%, respectively. For the same molecule, the outcome in test [5], in test [6], in test [7] and in test [8] was inactive.

`CCc1ccc(NC(=O)N(CCCn2ccnc2)Cc2csc(-c3ccc(CNCc4ccccc4)cc3)n2)cc1`: the results for the growth inhibition in test [1] and in test [4] were 39% and 103% (active), respectively. Moreover, the inhibition in test [2] was 9%; in test [3], 3%. In addition, the outcome in test [5], in test [6], in test [7] and in test [8] was inactive.

`CC(C)n1nc(C(=O)N2CCN(c3ccccc3)CC2)c2ccccc2c1=O`: the growth inhibition in test [1] is 3%; in test [4] it was 96% (active). Also, the inhibition is 34% in test [2] and 0% in test [3]. Also, the result in test [5], in test [6], in test [7] and in test [8] was inactive.

As for `Cc1ccc(C2CCN(CCCCNC(=O)c3ccc(NC(=O)c4ccc(Cl)cc4)cc3)CC2)c(C)c1`, the growth inhibition was 10% in test [1] and 96% (active) in test [4]. Besides, the inhibition in test [2] is 23%; in test [3], -1%. Besides, the result in test [5], in test [6], in test [7] and in test [8] was inactive.

Turning to `O[C@H](c1cc(C(F)(F)F)nc2c(C(F)(F)F)cccc12)[C@@H]1CCCCN1`, the growth inhibition in test [1] and in test [4] was 99% (active) throughout. The inhibition is 29% in test [2] and 7% in test [3]. Also, the result in test [5], in test [6], in test [7] and in test [8] was inactive.

Turning to `N=c1n(Cc2ccccc2)c2ccccc2n1CC(O)c1ccc(Cl)cc1` (stereo not given), the growth inhibition in test [1] is 75% (active); in test [4] it was 96% (active). Moreover, the figures for the inhibition in test [2] and in test [3] were 26% and -1%, respectively. The result in test [5], in test [6], in test [7] and in test [8] was inactive.

Turning to `CCN(CC)CCCC(C)Nc1cc(C=Cc2ccccc2Cl)nc2cc(Cl)ccc12` (stereo not given), the growth inhibition in test [1] was 77% (active); in test [4], 99% (active). In addition, the inhibition was 0% in test [2] and -2% in test [3]. Further, the outcome in test [5], in test [6], in test [7] and in test [8] was inactive.
